# Data taken from PubChem BioAssay AID1946 (Johns Hopkins Ion Channel Center, 2009).
# Among all 2,400 compounds or so, about 180 (7.5%) were called active. The sample as a whole holds a higher share of actives than the screen did. Values without a mark were called inactive.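 Rule for the calls: active = readout below zero, meaning a drop past 3 SD under the dofetilide-free negative control mean; inactive = the rest.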
# Biological target: Potassium voltage-gated channel subfamily KQT member 2 (Rattus norvegicus) (UniProt O88943)
# Sequence (O88943 whole entry, looked up): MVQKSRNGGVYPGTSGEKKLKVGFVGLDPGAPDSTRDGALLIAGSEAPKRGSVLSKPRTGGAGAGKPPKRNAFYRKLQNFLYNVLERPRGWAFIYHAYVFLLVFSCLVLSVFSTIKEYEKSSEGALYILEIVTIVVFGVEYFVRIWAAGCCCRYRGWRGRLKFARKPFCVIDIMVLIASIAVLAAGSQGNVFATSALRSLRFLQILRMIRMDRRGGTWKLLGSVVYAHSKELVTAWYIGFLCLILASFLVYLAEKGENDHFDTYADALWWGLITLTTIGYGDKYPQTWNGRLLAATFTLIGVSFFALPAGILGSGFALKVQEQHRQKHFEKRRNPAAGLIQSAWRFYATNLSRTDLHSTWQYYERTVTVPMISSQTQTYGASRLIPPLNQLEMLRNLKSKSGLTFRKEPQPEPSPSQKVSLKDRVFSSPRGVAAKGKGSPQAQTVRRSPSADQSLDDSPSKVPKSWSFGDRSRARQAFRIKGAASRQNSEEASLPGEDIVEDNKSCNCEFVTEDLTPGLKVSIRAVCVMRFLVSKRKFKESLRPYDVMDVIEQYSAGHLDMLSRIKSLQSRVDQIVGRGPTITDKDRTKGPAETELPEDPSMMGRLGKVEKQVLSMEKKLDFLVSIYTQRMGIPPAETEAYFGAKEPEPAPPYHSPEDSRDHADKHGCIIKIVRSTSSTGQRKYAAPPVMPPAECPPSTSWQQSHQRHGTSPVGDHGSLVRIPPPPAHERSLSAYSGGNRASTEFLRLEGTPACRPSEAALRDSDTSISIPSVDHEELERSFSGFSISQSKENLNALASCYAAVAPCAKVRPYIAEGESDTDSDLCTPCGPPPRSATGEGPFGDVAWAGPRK
# Test: rat KCNQ2 channel inhibition by compounds alone, confirmation, counter-screen for hERG block protector project, cell-based, CHO, FluxOR thallium flux (AID 1946)
# Conditions: CHO-KCNQ2 cells, FluxOR thallium flux fluorescence; at 10 µM; stronger effect = lower value; zero marks the 3-SD hit cutoff
row,SMILES,activity change vs negative control
1,Cc1ccc(S(=O)(=O)NC(=S)NC2CCCCC2)cc1,19.8%
2,O=C(/C=C/Nc1ccc(F)c(F)c1)c1cccs1,-2.9% (active)
3,Cc1ccccc1C(=O)NNC(=O)C(=O)Nc1cccc(Cl)c1C,40.7%
4,O=c1cc(-c2ccccc2)nc2c(-c3ccccc3)c(C(F)(F)F)[nH]n12,81.1%
5,CC1CC(C)CN(CCCNC(=O)Cc2c(C(=O)O)[nH]c3ccccc23)C1 (centres undefined),-0.3% (active)
6,COc1cc(-c2nnc(SCC(=O)O)n2-c2ccccc2)cc(OC)c1OC,0.6%
7,Cc1nn(Cc2ccccc2)c2c1C(c1cccnc1)C(C#N)=C(N)O2 (centres undefined),12.9%
8,O=C1C(=O)N(CCN2CCOCC2)C(c2cccnc2)/C1=C(/O)c1ccc(Cl)cc1 (centres undefined),6.1%
9,OC(CNCC(c1ccc(Cl)cc1Cl)c1c[nH]c2ccccc12)c1ccccc1 (centres undefined),-12% (active)
10,Cc1ccc(/C=C/C(=O)c2ccccc(=O)c2O)c(C)c1,63.1%
11,O=C(Nc1ccc(N2CCOCC2)cc1)c1ccc(S(=O)(=O)N2CCCCC2)cc1,10.5%
12,COc1cccc(C=Nc2cc(C)cc(C)c2)c1O,39.5%
13,CCC1=NN(C(=O)c2ccc(Cl)cc2)C(O)(c2ccccc2)C1 (centres undefined),-0.9% (active)
14,Cc1ccc(/C=N/NC(=O)c2cc(-c3ccncc3)nc3ccccc23)o1,2.6%
15,COc1ccc(C(=O)CC(=O)C(=O)Nc2ccccc2C(F)(F)F)cc1,36.8%
16,S=c1nn[nH]n1C12CC3CC(CC(C3)C1)C2,36.2%
17,Cn1c(=S)[nH]c2scc(-c3cccs3)c2c1=O,93.4%
18,CCOc1ccc(S(=O)(=O)N2CCN(Cc3ccc4c(c3)OCO4)CC2)cc1C,-5.7% (active)
19,CC(NC(=O)NC1CCCCC1)c1ccc2c(c1)OCO2 (centres undefined),72.4%
20,CCn1c(=S)[nH]c2sc3c(c2c1=O)CCCCC3,126%
21,S=c1nc(COc2ccccc2)[nH]c2ccccc12,159%
22,COc1ccc(NC(=S)NC(NC(=O)c2cccc3ccccc23)C(Cl)(Cl)Cl)c([N+](=O)[O-])c1 (centres undefined),-0.3% (active)
23,CCCn1c(SCC(=O)N2CCN(C(C)=O)CC2)nc2sc3c(c2c1=O)CCC3,51.5%
24,S=c1[nH]nc(-c2n[nH]c3c2CCC3)n1/N=C/C=C/c1ccccc1,-4.8% (active)
25,Nc1nonc1-n1nnc(C(=O)N/N=C/c2cccc(Cl)c2Cl)c1CN1CCCC1,5.3%
26,CCC1(c2ccc(Cl)cc2)NC(=S)N(c2ccc(C)c(C)c2)N1 (centres undefined),124%

row,SMILES,activity change vs negative control
1,O=C(CNC(=O)c1ccccc1)NCc1ccc(Cl)cc1,10.8%
2,Cc1cccc(N2C(=O)C(O)=C(C(=O)c3cccs3)C2c2cccc(Oc3ccccc3)c2)n1 (centres undefined),11.3%
3,O=C(NC(=S)N1CCN(c2ccccc2)CC1)c1ccccc1,33.2%
4,S=C(NCCc1ccccc1)NCCN1CCOCC1,11.5%
5,COc1cccc(CN(C)CC2CCCN(CCc3ccc(Cl)cc3)C2)c1OC (centres undefined),-3.8% (active)
6,CCOc1ccc(CCNC(=O)Nc2ccccc2C)cc1OCC,13.5%
7,CCCOc1ccc(CN(CCC#N)C(=S)NC(=O)c2ccccc2)cc1,35.1%
8,CCOc1ccc(/C=C2\CCc3ccccc3C2=O)cc1,10.2%
9,Nn1c(SCC(=O)Nc2ccccc2F)nnc1C1CCCCC1,10.9%
10,CCOC(=O)c1c(NC(=O)CN2CCN(C(=O)c3ccco3)CC2)sc2c1CCCC2,39%
11,CC1(C)CC2CC(C)(CN2C(=S)NC(=O)c2ccccc2Cl)C1 (centres undefined),37.9%
12,CSc1ccccc1-n1nnnc1SCC(=O)Nc1cc(C)ccc1C,2.3%
13,COc1ccc(-n2c(O)c(/C=C3\C=Nc4ccccc43)c(=O)[nH]c2=O)cc1,-8.7% (active)
14,Cc1cc(SCC(=O)c2cccc([N+](=O)[O-])c2)nc(=O)[nH]1,7.5%
15,CSC(=S)N/N=C/c1ccccc1,71%
16,Cc1ccc(-n2ncc3c2CCCC3NC(=O)c2csnn2)cc1C (centres undefined),-1.1% (active)
17,N/C(=N\OS(=O)(=O)c1cccc([N+](=O)[O-])c1)c1ccncc1,29.1%
18,O=c1[nH]c2ccccc2nc1C(F)(F)C(F)F,15.2%
19,CC(C)OC(=O)c1c(NC(=O)c2ccco2)sc2c1CCCCC2,3.9%
20,O=C(NC(=S)Nc1ccccc1N1CCCC1)c1ccccc1Br,-8.3% (active)
21,O=C(NC(=S)N1CCN(c2nc(-c3ccccc3)cs2)CC1)c1cncc(Br)c1,76.4%
22,Cc1nc(-c2ccccc2)cn(O)c1=O,20.4%
23,COC(=O)c1c(NS(=O)(=O)Cc2ccccc2)sc2c1CCCC2,56.6%
24,CCCN1C(=O)/C(=C/c2ccc3c(c2)OCO3)NC1=S,19.4%
25,CCOC(=O)NC(=S)Nc1ccc(C(C)(C)C)cc1Br,16.6%
26,COc1cccc(C(=O)NNC(=O)C(=O)Nc2cccc(Cl)c2C)c1,83.6%

row,SMILES,activity change vs negative control
1,CCn1c(SCC(=O)NC(=O)NCc2ccco2)nc2sc(C)c(C)c2c1=O,43.3%
2,O=C(NC(=S)NCc1ccccc1)c1cccs1,36.9%
3,N#Cc1ccc(-c2nc3ccc(Br)cc3c(=O)n2O)cc1,40.3%
4,S=c1nc(C2CC2)[nH]c2ccccc12,58.2%
5,COc1ccccc1Cn1c(=S)[nH]c2ccc(Br)cc2c1=O,7.2%
6,Cc1c(/C=C2\SC(=O)N(CC(=O)Nc3ccc4c(c3)OCO4)C2=O)c2ccccc2n1C,8%
7,Cc1ccc(C(C)NC(=O)C2CCCC2)cc1C (centres undefined),66.7%
8,S=c1[nH]cnc2scc(-c3ccccc3)c12,74.3%
9,c1ccc(-c2ccnc3nc(N4CCN(c5ccccc5)CC4)nn23)cc1,-4.9% (active)
10,O=C(Nc1nc2c(Br)cc(Br)cc2c(=O)s1)C1CCC1,40.8%
11,Cc1cc(-c2csc3nc[nH]c(=S)c23)cc(C)c1C,55.1%
12,CCN(CC)c1ccc(NC(=S)NC(=O)c2ccco2)cc1,67.2%
13,O=C(CSc1nnc(NC(=O)c2ccc(S(=O)(=O)N3CCOCC3)cc2)s1)Nc1ccccc1C(F)(F)F,15.7%
14,CCc1nnc(NC(=O)COc2ccc([N+](=O)[O-])cc2)s1,15.3%
15,O=C1c2ccccc2C(=O)N1c1cccnc1,6.9%
16,COC(=O)c1ccc(C(=O)NC(=S)Nc2nc3c(s2)CCCC3)cc1,37.8%
17,CC(=O)c1c(N2CCN(Cc3ccccc3)CC2)[nH]c(-c2ccccc2)nc1=S,50.5%
18,Cc1[nH]n2c(=O)cc(C(C)(C)C)nc2c1-c1ccccc1,38.2%
19,Cc1ccc(-c2onc3ccc(Cl)cc23)cc1,-2% (active)
20,Cc1ccc(Cn2nnc3c(=O)n(CC(=O)N4CCCc5ccccc54)cnc32)cc1,13%
21,CC(=O)CSc1ncnc2sc3c(c12)CCC(C)C3 (centres undefined),111%
22,CC(NC(=O)c1ccc(F)cc1)c1ccc2c(c1)CCCC2 (centres undefined),55.5%
23,Cc1cc(=O)oc2cc(OCC(=O)OCC(=O)NC(C)C)ccc12,12.7%
24,O=c1c2ccccc2[nH]c(=S)n1CCC1=CCCCC1,49.3%
25,O=c1c2ccccc2[nH]c(=S)n1CCc1ccccc1,33.3%
26,CCOC(=O)Cc1csc(NC(=S)NC(=O)c2ccccc2C)n1,26.3%

row,SMILES,activity change vs negative control
1,CC(C)OC(=O)c1c(NS(=O)(=O)c2ccccc2)sc2c1CCCC2,31%
2,CC[C@@H](C(=O)[C@@H](C)[C@@H](O)[C@H](C)CCc1ccc(C)c(O)c1C(=O)O)[C@H]1O[C@](CC)([C@H]2CC[C@](O)(CC)[C@H](C)O2)C[C@@H]1C,169%
3,C=CCc1cccc(C2Nc3ccccc3C(=O)N2O)c1O (centres undefined),19%
4,COc1ccc(C(=O)CC(=O)C(=O)Nc2ccccc2)cc1,32.5%
5,Cc1cc(F)c(F)c(C(=O)N2CCOCC2)c1,7.3%
6,CSC(=S)N/N=C(\C)c1ccccc1,64.1%
7,COc1ccc(/C=C2\SC(c3ccc(C)cc3)=NC2=O)cc1OC,-3.2% (active)
8,CC(C)Cn1c(=S)[nH]c2cc(Cl)ccc21,21%
9,CCOc1ccc(C(=O)N/N=C/c2cc([N+](=O)[O-])cs2)cc1,5.6%
10,CS(=O)(=O)N(Cc1ccccc1)c1ccc(C(=O)Nc2ccc(C(N)=O)cc2)cc1,4.2%
11,CN(CC(=O)Nc1nc2ccccc2s1)S(=O)(=O)c1ccc(Cl)cc1,-3.4% (active)
12,CCOC(=O)N1CCC(N2C(=O)c3ccccc3C2Nc2cccnc2)CC1 (centres undefined),27.6%
13,O=C(NC(=S)Nc1ccccc1N1CCCCC1)c1cccs1,0% (active)
14,Cc1cc(C)cc(-n2ncc3c2CCCC3NC(=O)c2csnn2)c1 (centres undefined),-0.8% (active)
15,Cc1ccc(/C=N/N2C(=O)c3ccccc3NC2c2ccc(C)cc2)cc1 (centres undefined),-1.1% (active)
16,COc1ccccc1NC(=O)C(=O)NNC(=O)c1ccco1,47.8%
17,COc1ccccc1C(=O)NNC(=O)C(=O)NC1CCCCC1,71.2%
18,O=C(Nc1cccn(Cc2c(Cl)cccc2Cl)c1=O)c1ccccc1Cl,-1.1% (active)
19,O=C(NC(=S)Nc1nc2ccccc2s1)c1cccs1,38.4%
20,O=c1c2c3c(sc2[nH]c(=S)n1Cc1ccco1)CCC3,56.4%
21,CCc1ccc(NC(=O)C(=O)NNC(=O)c2ccc(OC)cc2)cc1,122%
22,Cc1cc([N+](=O)[O-])c(C)cc1-c1ccc(/C=N/NC(=O)Cn2nnnc2N)o1,19.5%
23,Cc1cccc(NC(=O)CN2C(=O)S/C(=C\c3ccc(-c4cccc(C(=O)O)c4C)o3)C2=O)c1,-0.8% (active)
24,Cc1ccc(-c2nc(N)s[n+]2-c2ccccc2)cc1,42.6%
25,Oc1c(Br)cc(Cl)cc1C=Nc1ccccc1Br,57.7%
26,CC(C)n1c(=S)[nH]c2scc(-c3cccs3)c2c1=O,119%
